Screening data deposited in PubChem by several laboratories.
hcDAF12 agonist = H. contortus DAF-12 activation, primary screen; activation, % at 6.8 µM; 370,000 tested, 1.4% active; HEK293 hcDAF-12 lit1-tk-luc reporter, luminescence; 0% DMSO, 100% Δ7-dafachronic acid;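 active means activation above the mean of all tested compounds plus 3 SD, cut at about 5.5% in these data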;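 further: 100% = response to 3 µM Δ7-dafachronic acid high control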
hgDAF-12 ag = activates the H. glycines DAF-12 receptor ligand-binding domain; HEK293 GAL4-hgDAF12 UAS-luciferase reporter, agonist luminescence; normalized to butyrate control; activation, % at 6.8 µM; 370,000 tested, 1.8% active;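 active means activation above a cutoff set at the mean of all screened compounds plus 3 SD, cut at about 10% in these data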;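 further: 0% = DMSO wells and 100% = sodium butyrate wells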
Rev-erbA mod = Rev-erb alpha (human) modulation | AID 1259318 | Rev-erbα–FITC-DNA binding, fluorescence polarization, 90 min | 370,000 tested, 0.79% active | activity, % at 10 µM;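 active means activity above about 14%, limit read from the data; passing the limit was not always enough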;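 further: 0% = DMSO wells with 35 nM protein and 100% = DMSO wells with 750 nM protein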
DAX1 inh-1 = NR0B1 (DAX1) inhibition | P51843 | HEK293 Gal4-DAX1 luciferase reporter, luminescence | inhibition, % at 6.75 µM | 340,000 tested, 0.99% active;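 active means inhibition above the mean over all tested compounds plus 3 SD, cut at about 4.2% in these data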;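 further: 0% = DAX1-transfected cells with DMSO and 100% = empty-vector control cells with DMSO; inhibition shows as a rise in luminescence from relieved DAX1 repression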
Target sequence (P51843 207-470 limits assumed): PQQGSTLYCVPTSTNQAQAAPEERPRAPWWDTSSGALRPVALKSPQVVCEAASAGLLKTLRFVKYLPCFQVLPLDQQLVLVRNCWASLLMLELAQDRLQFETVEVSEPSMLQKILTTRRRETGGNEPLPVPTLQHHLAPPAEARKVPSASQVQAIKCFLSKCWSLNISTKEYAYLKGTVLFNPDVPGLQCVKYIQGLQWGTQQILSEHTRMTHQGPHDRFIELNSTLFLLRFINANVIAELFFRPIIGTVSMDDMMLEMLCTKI
ssDAF12 agonist = activates DAF-12 receptor from parasite S. stercoralis. HEK293 ssDAF-12/GRIP1 lit1-tk-luc reporter, luminescence; % of 3 µM dafachronic acid response. activation, % at 6.8 µM. 370,000 tested, 1% active;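 active means activation above the mean over all tested compounds plus 3 SD, cut at about 0.9% in these data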;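 further: 0% = DMSO-only wells and 100% = 3 µM delta7-dafachronic acid wells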
DAX1 inh-2 = blocks DAX1 repression of SF-1 activated StAR promoter; HEK293T StAR-luciferase reporter, SF-1/DAX-1 repression relief; inhibition, % at 6.8 µM; 370,000 tested, 1.1% active; AID 652010;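 active means inhibition above the mean over all tested compounds plus 3 SD, cut at about 3.6% in these data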;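 further: 0% = DAX-1 cells with DMSO and 100% = cells lacking DAX-1 with DMSO; higher inhibition means more luminescence from relief of DAX-1 repression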
DAX1 inh confirm = NR0B1 (human) inhibition, confirmation. 2,400 tested, 87% active. HEK293T StAR-promoter luciferase reporter, SF-1/DAX-1 repression. inhibition, % at 6.8 µM. shares compounds with DAX1 inh-2;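 active means inhibition above the average of every tested compound plus 3 SD, cut at about 3.8% in these data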;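 further: 0% = DAX-1 cells with DMSO and 100% = no DAX-1 control cells with DMSO; active compounds raise luminescence by relieving repression of the StAR reporter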
Target sequence (P51843 whole entry, looked up): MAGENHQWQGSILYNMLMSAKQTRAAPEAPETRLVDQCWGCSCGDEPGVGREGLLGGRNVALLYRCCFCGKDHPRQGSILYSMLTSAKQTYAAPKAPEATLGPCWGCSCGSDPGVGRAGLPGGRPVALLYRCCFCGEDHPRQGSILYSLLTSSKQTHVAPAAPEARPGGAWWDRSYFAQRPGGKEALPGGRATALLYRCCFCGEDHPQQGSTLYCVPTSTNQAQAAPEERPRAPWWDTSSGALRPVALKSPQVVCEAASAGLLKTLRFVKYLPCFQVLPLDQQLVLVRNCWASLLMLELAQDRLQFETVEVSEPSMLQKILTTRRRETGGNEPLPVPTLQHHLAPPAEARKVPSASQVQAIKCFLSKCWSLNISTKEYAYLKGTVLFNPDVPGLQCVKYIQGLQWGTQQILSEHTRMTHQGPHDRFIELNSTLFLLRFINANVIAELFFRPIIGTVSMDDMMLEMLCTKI
SF1 mutant ctr = nonselective inhibitor or artifact in SF-1 mutant DAX1 counter-screen; AID 652136; 2,400 tested, 78% active; shares compounds with DAX1 inh-2; inhibition, % at 6.8 µM; HEK293 StAR-luciferase, SF-1 AF2 mutant, luminescence;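 active means inhibition above the mean of all tested compounds plus 3 SD, cut at about 3% in these data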;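 further: 0% = DAX-1 transfected cells with DMSO and 100% = cells without DAX-1 with DMSO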
LXRb hcDAF ctr = activates human LXR-beta, counter-screen for hcDAF-12 agonists. 3,400 tested, under 10 active. AID 743027. shares compounds with hcDAF12 agonist. activation, % at 6.8 µM. HEK293 Gal4-LXR tk-luc reporter, luminescence, 24 h; normalized: DMSO 0%, positive control 100%;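 active means mean percent activation of the reporter above a cutoff set as the average over tested compounds plus their standard deviation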
hcDAF12 ag = hcDAF-12 agonism, confirmation assay. shares compounds with hcDAF12 agonist. HEK293 hcDAF-12 lit1-tk-luc reporter, luminescence; % of Δ7-dafachronic acid response. activation, % at 6.8 µM. 3,400 tested, 61% active;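 active means mean activation across triplicate tests above the threshold derived from the earlier primary screen, cut at about 5.5% in these data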;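 further: 0% = DMSO only wells and 100% = 3 µM Δ7-dafachronic acid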
hgDAF12 ag = confirmation of H. glycines DAF-12 agonists; shares compounds with hgDAF-12 ag; HEK293 GAL4-hgDAF12 luciferase reporter, agonist mode; percent of butyrate response; activation, % at 6.8 µM; 3,300 tested, 80% active; AID 743050;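 active means mean activation over triplicate wells above the hit cutoff derived from the earlier primary screen, cut at about 11% in these data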;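 further: 0% = DMSO low control and 100% = 2 mM sodium butyrate high control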
LXR ag 2 = activates human LXR-beta, counter-screen for DAF-12 agonists; shares compounds with hgDAF-12 ag; HEK293 Gal4-LXR luciferase reporter, 24 h; activation, % at 6.8 µM; 3,300 tested, under 10 active; AID 743051;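 active means mean activation of the triplicate above a set limit carried over from the primary screen, none filed active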
Numbers without * were called inactive. Rows were chosen to be rich in hits. Some 4.8% of all compounds tested hit in one or more screens of this group.

COc1ccc(-c2nnc(SCC(C)C)o2)cc1 was read as hcDAF12 agonist 4, hgDAF-12 ag 23*, Rev-erbA mod 6, DAX1 inh-1 3, ssDAF12 agonist 1, DAX1 inh-2 4.8*, DAX1 inh confirm 8.2*, SF1 mutant ctr 3.4*, hgDAF12 ag 22* and LXR ag 2 1.
Screening CCS(=O)(=O)Nc1cc(-c2nc3cccnc3s2)ccc1C returned hcDAF12 agonist 8.3*, hgDAF-12 ag 22*, Rev-erbA mod 2, DAX1 inh-1 3, ssDAF12 agonist 1, DAX1 inh-2 6.4*, DAX1 inh confirm 8.9*, SF1 mutant ctr 7.7*, LXRb hcDAF ctr 1, hcDAF12 ag 5.6*, hgDAF12 ag 16* and LXR ag 2 1.
Screening COc1ccc(-c2csc(Nc3cccnc3)n2)cc1OC returned hcDAF12 agonist -2, hgDAF-12 ag 1, Rev-erbA mod 6, DAX1 inh-1 -1, ssDAF12 agonist -1 and DAX1 inh-2 -1.
For C(=C\c1ccccc1)/C=N/Nc1nc2ccccc2s1 the results were hcDAF12 agonist 16*, hgDAF-12 ag 19*, Rev-erbA mod 3, DAX1 inh-1 5.7*, ssDAF12 agonist 2.2*, DAX1 inh-2 5.3*, DAX1 inh confirm 14*, SF1 mutant ctr 11*, LXRb hcDAF ctr 1, hcDAF12 ag 9.6*, hgDAF12 ag 20* and LXR ag 2 1.
For Cc1occc1-c1nnc(SCC(=O)Nc2ccccn2)n1-c1ccccc1 the results were hcDAF12 agonist -3, hgDAF-12 ag 2, Rev-erbA mod 0, ssDAF12 agonist 0 and DAX1 inh-2 0.
Screening Cc1ccnc(NC(=O)/C=C/c2ccccc2[N+](=O)[O-])c1 returned hcDAF12 agonist 9.3*, hgDAF-12 ag 21*, Rev-erbA mod 3, ssDAF12 agonist 1.8*, DAX1 inh-2 5.0*, DAX1 inh confirm 14*, SF1 mutant ctr 8.1*, LXRb hcDAF ctr 2, hcDAF12 ag 8.3*, hgDAF12 ag 20* and LXR ag 2 1.
Screening CCc1sc(C(=O)N2CCc3ccccc32)cc1C returned hcDAF12 agonist 10*, hgDAF-12 ag 33*, Rev-erbA mod -2, DAX1 inh-1 2, ssDAF12 agonist 3.5*, DAX1 inh-2 6.3*, DAX1 inh confirm 11*, SF1 mutant ctr 6.6*, LXRb hcDAF ctr 1, hcDAF12 ag 7.2*, hgDAF12 ag 21* and LXR ag 2 1.
For CCn1c(SCC(=O)Nc2ccccc2C)nnc1-c1ccccc1O the results were hcDAF12 agonist -2, hgDAF-12 ag -2, Rev-erbA mod 5, DAX1 inh-1 0, ssDAF12 agonist -2 and DAX1 inh-2 0.
Screening O=C(c1ccccc1Cl)N1CCC(Oc2cccnc2)CC1 returned hcDAF12 agonist -3, hgDAF-12 ag 3, Rev-erbA mod -8, ssDAF12 agonist -2 and DAX1 inh-2 -1.
`O=C1C2CCCN2C(c2cccc(F)c2)N1c1cccc(Cl)c1` (stereo not given) gave hcDAF12 agonist -1, hgDAF-12 ag 0, Rev-erbA mod -6, DAX1 inh-1 1, ssDAF12 agonist -1 and DAX1 inh-2 0.
`CCC(=O)N1N=C(c2ccccc2)CC1c1ccccc1` (stereo not given) gave hcDAF12 agonist -2, hgDAF-12 ag 1, Rev-erbA mod -1, DAX1 inh-1 0, ssDAF12 agonist -1 and DAX1 inh-2 0.
For CC1Cn2c(nnc2-c2cccc(Cl)c2)S1 (stereo not given) the results were hcDAF12 agonist -1, hgDAF-12 ag 0, Rev-erbA mod -2, DAX1 inh-1 0, ssDAF12 agonist -1 and DAX1 inh-2 1.
`CCOc1ccc2nc(NC(=O)Nc3cccs3)sc2c1` gave hcDAF12 agonist 7.9*, hgDAF-12 ag 27*, Rev-erbA mod -7, DAX1 inh-1 3, ssDAF12 agonist 1, DAX1 inh-2 9.2*, DAX1 inh confirm 19*, SF1 mutant ctr 13*, LXRb hcDAF ctr 2, hcDAF12 ag 5, hgDAF12 ag 27* and LXR ag 2 1.
`CCCNS(=O)(=O)c1cc(CN2C(=O)c3cccnc3C2=O)ccc1OC` gave hcDAF12 agonist 0, hgDAF-12 ag 0, Rev-erbA mod -13, DAX1 inh-1 -1, ssDAF12 agonist -1 and DAX1 inh-2 0.
Screening CCN1C(=O)/C(=C\N(C(C)=O)c2ccccc2)OC1=S returned hcDAF12 agonist -1, hgDAF-12 ag 3, Rev-erbA mod 5, DAX1 inh-1 1, ssDAF12 agonist -1 and DAX1 inh-2 1.
For O=C(/C=C\Nc1ccccc1Br)c1ccc2c(c1)OCO2 the results were hcDAF12 agonist 9.4*, hgDAF-12 ag 17*, Rev-erbA mod 0, DAX1 inh-1 -5, ssDAF12 agonist 1, DAX1 inh-2 5.3*, DAX1 inh confirm 9.6*, SF1 mutant ctr 2, LXRb hcDAF ctr 2, hcDAF12 ag 17*, hgDAF12 ag 16* and LXR ag 2 1.
Screening COc1cc(SC)ccc1C(=O)Nc1ccc(C)cc1 returned hcDAF12 agonist 14*, hgDAF-12 ag 18*, Rev-erbA mod 0, DAX1 inh-1 7.1*, ssDAF12 agonist 2.1*, DAX1 inh-2 5.5*, DAX1 inh confirm 13*, SF1 mutant ctr 9.9*, LXRb hcDAF ctr 2, hcDAF12 ag 13*, hgDAF12 ag 20* and LXR ag 2 1.
For C[C@@H]1CCCCO[C@@H](CN(C)C(=O)Nc2ccc(C(F)(F)F)cc2)[C@@H](C)CN([C@H](C)CO)C(=O)c2cc(NS(=O)(=O)c3ccc(Cl)cc3)ccc2O1 the results were hcDAF12 agonist 0, hgDAF-12 ag -3, Rev-erbA mod 0, ssDAF12 agonist -1 and DAX1 inh-2 -1.
